Source: PubChem (National Center for Advancing Translational Sciences (NCATS))
Most compounds without a hit are left out; they make up all but 1.5% or so of the library.
TCR activator: activators of T cell receptors; Potency, µM (doses to about 9.22 µM), for the others: at the highest dose activation of IL-2 secretion, hits mostly activators; 330,000 tested, under 10 active; primary human leukocytes, anti-CD3, IL-2 HTRF, 48 h; further: % of control where 0% means no effect
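Using a-CD3 beads without co-stimulation, primary human leukocytes were exposed to compounds for 48 hr. An HTRF IL-2 kit measured the cytokine, with europium-to-d2 energy transfer producing emission at 665nm upon 320nm excitation.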
PINK1 expr mod: modulators of PINK1 expression | actives 0.2% (n = 410,000) | Potency, µM (top dose mostly 76.6 µM), without a hit: top-dose activation (PINK1 increase), usual class: activators | PINK1 immunofluorescence, high-content cytometry, 24 h | AID 624263; active means well fitted activation curve with a large enough effect; inconclusive means small, poorly fitted or top-dose-only effect; cell line not stated here; further: potency means the concentration at half of the fitted maximal effect; % of control where 0% means no effect; nearly all actives have a fitted effect of over 65% in size
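Compound titrations (5 concentrations, 24 h) on a stable cell line; DMSO and CCCP controls. Endpoint: fixed-cell PINK1 immunofluorescence with mitochondrial, cell and nuclear markers, scanned by microplate cytometer.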
BRCA1 expr act: BRCA1 expression activation. MCF7-BRCA1-FFLuc reporter, luminescence, 48 h; response scale: scaled: vehicle 0%, 10 µM genistein 100%. Potency, µM (titrated, usually from 46.1 µM), for inactives: at the top dose activation, actives largely listed as activators. actives 1.1% (n = 380,000); further: potency means the concentration at half of the fitted maximal effect; nearly all actives have a fitted effect of over 80% in size
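Cells: MCF7-BRCA1-FFLuc, 2000/well. Exposure: 48 h, 37 °C, 5% CO2. Read: luminescence, 15 min post-substrate. Controls: genistein 10 microM (maximal activation), DMSO (neutral).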
pAkt inh: Akt phosphorylation inhibition; Neuro2A IGF-stimulated pAkt S473 HTRF, 20 min; active compounds read low; activity change, % for hits at 50 µM; actives 0.32% (n = 360,000); in the data active means activity change below about -80%; inconclusive means mostly about -51% to -80%; further: on the % scale 0 is the no-effect control and ±100 the full control effect
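Neuro2A cells in DMEM with 0.5% FBS, overnight at 37 deg C, given compound at single 50 µM final, then IGF (6 nM final) for 20 min at 37 deg C. Lysed; phospho-Akt Ser473 by HTRF after 24 h, 665/615 ratio.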
An asterisk follows results filed as active; i = inactive; ? = inconclusive; · = not tested or not shown; [ ] = remark or other dose. Unless noted, the call rests on the fitted dose curve; in most records, active means well fitted curve in the direction sought with a large enough effect; inconclusive means small, poorly fitted or top-dose-only effect, or another doubt; inactive means no such curve, though single readings can be large; an effect the other way counts as inactive or inconclusive.

SMILES	TCR activator	PINK1 expr mod	BRCA1 expr act	pAkt inh
COC(=O)c1cc2c(=O)c3ccccc3oc2nc1C	-5%	0%	71%	i
CCCS(=O)(=O)NCc1c(C)ncc2c1CCN(C(=O)/C=C/c1ccccc1)C2	·	1%	·	·
Brc1cccc[n+]1CCC[n+]1ccccc1Br	·	-1%	-5%	·
Cc1cc(C)c(C#N)c(SCCS(=O)(=O)Cc2ccc(Cl)cc2)n1	-6%	7%	-16%	-91%*
COc1ccccc1NC(=O)Nc1ccc(C(N)=O)cc1	0%	0%	10%	i
O=C(NNC(=S)Nc1ccccc1Cl)c1ccccc1Cl	-3%	4%	10µM*	i
COc1ccc(NC(=O)c2cc([N+](=O)[O-])ccc2O)cc1	1%	28µM*	?	i
COc1ccc(C(=O)Nc2nnc(-c3ccccc3)s2)cc1	·	14%	7.1µM*	i
O=c1[nH][nH]c(=O)c2c(NS(=O)(=O)c3ccccc3)cccc12	1%	0%	13µM*	i
CCC1C(=O)NCCN1Cc1ccc2c(c1)CN(Cc1ccc(OC)c(OC)c1)CCO2 (centres undefined)	·	0%	·	·
O=C(Cc1cscn1)N1CCOc2ccc(CN3CCN(c4ccccn4)CC3)cc2C1	·	-1%	·	·
C=Cc1ccc(C(=O)N2CCc3c(cnc(C)c3CNC(=O)c3ccc4c(c3)OCO4)C2)cc1	·	-1%	·	·
COc1ccc(C(=O)NCCS(=O)(=O)NCCc2ccccc2)cc1	3%	1%	4.5µM*	i
CC(C)(C)Cc1nnc(NC(=O)c2ccc([N+](=O)[O-])cc2)s1	0%	-1%	5.6µM*	i
CN1/C(=C\C=C2/SC(=S)NC2=O)C(C)(C)c2ccccc21	9%	?	-46%	i
Cn1c(CN2CCCC2)nc2cc(NC(=O)Nc3ccccc3)ccc21	5%	1%[38.3 µM]	11µM*	i
CSc1nc(C)c2c(n1)N(c1ccc(F)cc1)CC2	-3%	5%	3%	-111%*
O=C(NCc1ccccn1)C1CC(c2ccc(F)cc2)=NO1 (centres undefined)	4%	-2%	3%	-112%*
CC1(C)Cc2c(C#N)c(NCc3ccco3)nc(-c3ccco3)c2CO1	-1%	?	-48%	-89%*
Cc1ccc(NC(=O)CN2CCCCCC2)c(Br)c1	4%	13%	11µM*	i
C=CCOC(=O)C1CC=CCC1C(=O)Oc1ccc(F)cc1F (centres undefined)	·	-1%[38.3 µM]	-33%	-80%*
O=c1[nH]nc(Sc2ncnc3sccc23)n1CCc1ccccc1	1%	-2%	-98%	-99%*
CCOC(=O)c1oc2ccc(/C=N/O)c(Cl)c2c1C	3%	0%	7.1µM*	i
CCc1nnc(NC(=O)C2COc3ccccc3O2)s1 (centres undefined)	-2%	0%	11µM*	i
Clc1ccc(/C=N/N2CCCCC2)cc1	0%	1%	43%	i
SMILES	TCR activator	PINK1 expr mod	BRCA1 expr act	pAkt inh
O=c1c2ccccc2oc2ccc(Oc3ccccc3)cc12	-10%	6%	3.5µM*	i
Cc1ccc(CON=C2CCN(c3ncc(C(F)(F)F)cc3Cl)CC2)cc1	4%	11%	25%	-112%*
Cc1ccc(CNc2nc(CN3CCSCC3)nc3ccccc23)o1	·	0%	·	·
Cc1ccc(C(=O)Nc2ccc3ncccc3c2)cc1	0%	1%	?	i
Cc1ccc(C)c(CN2C[C@H](Sc3ccccn3)C[C@H]2C(=O)Nc2ccc3sc(C)nc3c2)c1	·	0%	·	·
O=C(NCc1nnc2n1CCN(Cc1cccc(Cl)c1)CC2)c1cccc(F)c1	·	3%	·	·
C=CCNC(=O)c1ccc(-c2nc(-c3ccc(Cl)c(Cl)c3)cs2)cc1	-4%	·	2%[1.84 µM]	·
Nc1nc(SCc2ccccc2)ns1	-19%	0%	11µM*	i
COc1ccc(-c2c(C)nn(-c3ccccc3)c2N)cc1	11%	7%[38.3 µM]	11µM*	i
CCCn1nnc(NC(=O)c2ccccc2Cl)n1	7%	·	11µM*	i
COCc1c(C(=O)N2CCN(c3ccccc3)CC2)cnn1-c1nccc(-c2ccco2)n1	·	4%	·	·
Cc1c(C(=O)N2CCCC(c3ccccc3)C2)sc2ncnc(NCCc3ccccn3)c12 (centres undefined)	·	0%	·	·
